In the supplement of paper PMC9588786:
± gives the standard deviation of the averaged measurements.

tested on: HT-1080; experiment: relative cell viability with RSL3 co-treatment (fraction of control); higher = stronger protection from RSL3-induced ferroptosis (higher viability); details: 10 µM
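Also: viability read as CCK-8 absorbance at 450 nm in cells co-exposed to the GPX4 inhibitor RSL3, relative to a 0.01% DMSO vehicle control.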

Going from `N#CCNC(=O)c1ccc(-c2ccnc(Nc3ccc(N4CCOCC4)cc3)n2)cc1` [Momelotinib (CYT387)] to `CNC(=O)c1ccccc1Nc1nc(Nc2ccc(N3CCOCC3)cc2OC)ncc1Cl`, the relative cell viability falls from 0.4 ± 0.075 to 0.247 ± 0.07.

Compared with `CN1CCN(c2ccc(-c3ccncc3-c3cc(F)c(O)c(F)c3)cc2)CC1`, `CN1CCN(c2cccc(Nc3nc4c(-c5ccc(S(C)(=O)=O)cc5)cccn4n3)c2)CC1` is higher in relative cell viability: 0.48 ± 0.25 for the first, 1.21 ± 0.03 for the second.

`O=C1NC(=O)/C(=C/c2ccc3c(c2)OC(F)(F)O3)S1` and `O=C1NC(=O)/C(=C/c2cccc(C(F)(F)F)c2)S1` are within error of each other in relative cell viability: 0.82 ± 0.07 for the first, 0.807 ± 0.015 for the second.

`CC(=O)Nc1cccc(-n2c(=O)n(C3CC3)c(=O)c3c(Nc4ccc(I)cc4F)n(C)c(=O)c(C)c32)c1` and `CCC(=O)Nc1cccc(Oc2nc(Nc3ccc(N4CCN(C)CC4)cc3OC)ncc2Cl)c1` are within error of each other in relative cell viability: 0.78 ± 0.052 for the first, 0.803 ± 0.097 for the second.

First: CCOC(=O)c1cnc2ccc(-c3cncc(NS(=O)(=O)c4ccccc4)c3)cn12
Second: CCCS(=O)(=O)Nc1ccc(F)c(C(=O)c2c[nH]c3ncc(-c4ccc(Cl)cc4)cc23)c1F [Vemurafenib (PLX4032, RG7204)]
The relative cell viability of the first is higher: 0.717 ± 0.09 for the first, 0.323 ± 0.091 for the second.

Going from `CNC(=O)c1cc(Oc2ccc3nc(N[C@@H]4CCCC[C@H]4O)sc3c2)ccn1` to `NC(=O)c1cnc(N[C@@H]2CCCC[C@@H]2N)nc1Nc1cccc(-n2nccn2)c1`, the relative cell viability falls from 0.767 ± 0.05 to 0.56 ± 0.11.

`CCc1cncnc1N1CCN(Cc2nc3ccc(C(F)(F)F)cc3[nH]2)CC1` and `Cc1ccc(C(=O)Nc2ccc(CN3CCN(C)CC3)c(C(F)(F)F)c2)cc1C#Cc1cnc2[nH]ncc2c1` [GZD824 Dimesylate] are within error of each other in relative cell viability: 0.653 ± 0.083 for the first, 0.553 ± 0.031 for the second.

Compared with `COc1cc(-c2cc(-c3ccc(N4CCNCC4)cc3)cnc2C)cc(OC)c1OC`, `COc1ccc(-c2ccc3ncc4c(c3c2)n(-c2ccc(N3CCNCC3)c(C(F)(F)F)c2)c(=O)n4C)cn1` is lower in relative cell viability: 0.74 ± 0.075 for the first, 0.29 ± 0.087 for the second.

First: O=c1ncn2nc(Sc3ccc(F)cc3F)ccc2c1-c1c(Cl)cccc1Cl
Second: NC(=O)c1ccc(N(C(N)=O)c2c(F)cccc2F)nc1-c1ccc(F)cc1F
The relative cell viability of the first is lower: 0.5 ± 0.14 for the first, 0.733 ± 0.042 for the second.

`Cn1ncc(Cl)c1-c1cc(C(=O)N[C@H](CN)Cc2ccc(F)c(F)c2)oc1Cl` and `CC(C)Nc1cc(-c2c[nH]c(C(=O)N[C@H](CO)c3cccc(Cl)c3)c2)c(Cl)cn1` are the same in relative cell viability: 0.753 ± 0.07 for the first, 0.753 ± 0.076 for the second.

Compared with `C1=N/C2=N/c3ccc(OCCN4CCCC4)c(c3)COC/C=C/COCc3cccc(c3)C(=C1)N2` [Pacritinib (SB1518)], `Oc1cccc(-c2nc(N3CCOCC3)c3oc4ncccc4c3n2)c1` is higher in relative cell viability: 0.467 ± 0.096 for the first, 0.75 ± 0.044 for the second.

`CCCCCCCCCCCCCCCCOP(=O)([O-])OCC[N+](C)(C)C` [Miltefosine] and `CCn1c(N)c(C(=O)NC)c(=O)c2ccc(C#CC(C)(O)COC)nc21` (stereo not drawn) are within error of each other in relative cell viability: 0.6 ± 0.13 for the first, 0.89 ± 0.16 for the second.

`O=C(c1ccc(F)c(F)c1Nc1ccc(I)cc1F)N1CC(O)([C@@H]2CCCCN2)C1` [Cobimetinib (GDC-0973, RG7420)] and `O=C1Nc2ccc(I)cc2/C1=C/c1cc(Br)c(O)c(Br)c1` are within error of each other in relative cell viability: 0.797 ± 0.032 for the first, 0.573 ± 0.2 for the second.

`CO[C@H]1C[C@@H]2CC[C@@H](C)[C@@](O)(O2)C(=O)C(=O)N2CCCC[C@H]2C(=O)O[C@H]([C@H](C)C[C@@H]2CC[C@@H](O)[C@H](OC)C2)CC(=O)[C@H](C)/C=C(\C)[C@@H](O)[C@@H](OC)C(=O)[C@H](C)C[C@H](C)/C=C/C=C/C=C/1C` [Rapamycin (Sirolimus)] and `COC(=O)Nc1ccc(-c2nc(N3CCOCC3)c3cnn(C4CCN(C(=O)OC)CC4)c3n2)cc1` are within error of each other in relative cell viability: 0.387 ± 0.085 for the first, 0.547 ± 0.18 for the second.

First: Oc1ccc(Nc2nc(-c3ccc(Cl)cc3)cs2)cc1
Second: Cc1ncc(-c2ccnc(Nc3ccc(S(C)(=O)=O)cc3)n2)n1C(C)C
The relative cell viability of the first is higher: 0.66 ± 0.095 for the first, 0.43 ± 0.095 for the second.

Compared with `S=C(NCc1ccc2c(c1)OCO2)N1CCN(c2ncnc3c2oc2ccccc23)CC1` [Amuvatinib (MP-470)], `Nc1ccc(C(=O)Nc2cccc(-c3nc(N4CCOCC4)c4oc5ncccc5c4n3)c2)cn1` is lower in relative cell viability: 0.55 ± 0.072 for the first, 0.303 ± 0.067 for the second.

Compared with `COc1cc2nccc(Oc3ccc(NC(=O)C4(C(=O)Nc5ccc(F)cc5)CC4)cc3)c2cc1OC` [Cabozantinib malate (XL184)], `COc1cc2ncc(-c3ccccc3)nc2cc1OC` [Tyrphostin AG 1296] is lower in relative cell viability: 0.8 ± 0.017 for the first, 0.567 ± 0.11 for the second.

First: C[C@@H]1COCCN1c1cc(C2([S@](C)(=N)=O)CC2)nc(-c2cc[nH]c3nccc2-3)n1
Second: COc1ncc(-c2cc(-c3ncc(CN4C[C@@H](C)O[C@@H](C)C4)o3)c3cn[nH]c3c2)cc1NS(C)(=O)=O
The relative cell viability of the first is higher: 0.777 ± 0.06 for the first, 0.563 ± 0.051 for the second.

`COc1cccc(-c2cc(=O)c3ccccc3o2)c1N` and `C[C@H](Nc1ncnc2[nH]cnc12)c1cc2ccc(F)cc2nc1-c1ccccn1` are within error of each other in relative cell viability: 0.717 ± 0.064 for the first, 0.59 ± 0.18 for the second.
